# In PubChem BioAssay (NCI):
# Compounds without any hit were thinned out: in the full panel of roughly 83,000, 20% have a hit.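 A percent growth of 40 corresponds to 60% growth inhibition; 0 means no net growth; -100 means all cells died. Active threshold: below 10.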 A number with no mark means an inactive call. The source made the active and inactive calls.
# Tested on: HL-60(TB) leukemia
# Test: NCI-60 one-dose screen, 48 h (100 = growth as untreated, 0 = no growth, -100 = all killed)
# Details: 10 µM unless noted
row,SMILES,growth
1,O=C(O)c1ccc2c(c1)C(=O)c1ccccc1C2=O,102%
2,COc1cccc(/C=N/NC(=S)NC2CC3CCC2C3)c1O (stereo not given),71.3%
3,CN1CCCc2cc(/C=C3\SC(=S)N(C(Cc4ccc(O)cc4)C(=O)O)C3=O)ccc21 (stereo not given),99.9%
4,CCCCNC(=O)C(=O)NCCCC,113%
5,O[C@@H]1CO[C@H]2[C@@H]1OC[C@@H]2O,98%
6,C/C(=C\c1cc(Cl)ccc1OCC(=O)O)[N+](=O)[O-],52.5%
7,CCOC(=O)CSCCC#N,118%
8,COC(=O)c1ccc2c(c1)nc(-c1ccc(Cl)cc1)n2-c1cc(C(C)(C)C)[nH]n1,14.9%
9,O=Cc1c(OCc2cnnn2CC(=O)Nc2ccc(Cl)cc2)ccc2ccccc12,98.5%
10,CCCn1cnc2c(c1=N)C(c1ccc(Cl)cc1)c1sc3c(F)cccc3c1O2 (stereo not given),62.5%
11,COc1cccc(C(=O)NCCCNc2cc(-c3cn(-c4ccccc4)nc3-c3cccc(OC)c3)ccn2)c1,22.7%
12,Cc1ccc(Cn2c(-c3cccs3)nc3ccccc32)cc1,122%
13,Cc1ccc(C(=O)N/N=C/c2ccc3c(c2)OCO3)cc1,90.4%
14,CNC(=O)NCC1OC(n2cnc3c(NC(=O)Nc4ccccc4)ncnc32)C(O[Si](C)(C)C(C)(C)C)C1CC(=O)N(C)OC (stereo not given),-33.1% (active)
15,O=C1N/C(=N/N=C(c2ccccc2)c2ccccc2)S/C1=C\c1ccc(Br)cc1,89.1%
16,Cc1ccc(N2C(=O)C=CC2=O)cc1,63.2%
17,COc1ccc(C(=O)Nn2c(NCC(=O)N3c4ccccc4Sc4ccccc43)nnc2-c2ccc(O)cc2)cc1,94.3%
18,CC(C)c1cc(C(C)C)c(S(=O)(=O)Oc2ccc(NC(=O)c3ccc(Cl)cc3)cc2)c(C(C)C)c1,16.9%
19,CC1=CSC2=NCCN12,97.1%
20,CCN(CC)CCOc1ccc(/C(=C(\C)c2ccc(Cl)cc2)c2ccc(Cl)cc2)cc1,41.4%

row,SMILES,growth
1,CN1CCN(C(=O)c2ccc(NC(=O)c3cc4c(nn3)NCCN4Cc3cc(Cl)ccc3Cl)cc2)CC1,43%
2,CCCCCCCCOC(=O)CC[C@@H](C)[C@H]1CC[C@H]2[C@@H]3[C@H](OC(=O)CCN)C[C@@H]4C[C@H](OC(=O)CCN)CC[C@]4(C)[C@H]3C[C@H](OC(=O)CCN)[C@]12C,43.7%
3,CNC(=O)c1cc(Oc2ccc3c(c2)sc2nc(-c4ccc(N)cc4)cn23)ccn1,2.04% (active)
4,COC(=O)[C@@H](Cc1c[nH]c2ccccc12)NC(=O)/C=C/c1ccccc1,0.51% (active)
5,CCCCCCCCCCCCCCCCCC(=O)OCCCCCCCCCCCCC,112%
6,O=C(Oc1ccccc1Cl)c1ccc(Cl)cc1Cl,106%
7,O=C(CCCCCn1c2ccccc2c2c3c(c4c5ccccc5[nH]c4c21)C(=O)N(O)C3=O)N1CCOCC1,44.6%
8,CCC(=C(c1ccc(OCCCN(C)C)cc1)c1ccc(OCCCN(C)C)cc1)c1ccc(Cl)cc1,-55.3% (active)
9,CC(C)C(=O)Cc1cnccn1,134%
10,CC1CCCCN1C(=S)Nc1ccc(S(=O)(=O)N2CCCCC2)cc1 (stereo not given),102%
11,CC1=C(C(=O)n2c3ccccc3c3ccccc32)C(c2cccc([N+](=O)[O-])c2)C(C(=O)n2c3ccccc3c3ccccc32)=C(C)N1,91%
12,COc1cc(NC(=O)c2cc(O)c(CC=C(C)C)c(O)c2)cc2c1O[C@]1(C)CC[C@@H](O)C(C)(C)[C@H]1C2,9.12% (active)
13,COc1ccc(C2Nc3ccccc3-n3cccc32)cc1 (stereo not given),113%
14,CN(Cc1ccccc1)Cc1ccc([N+](=O)[O-])cc1I,85%
15,N#CCNc1ccc(C(=O)O)cc1,99.2%
16,CC(=O)N1N=C(c2ccc(Nc3nc(Nc4ccc(F)cc4)nc(Nc4ccc(F)cc4)n3)cc2)CC1c1ccccc1 (stereo not given),83%
17,O=C(/C=C/c1ccc(C(F)(F)F)cc1)Nc1ccc(C=C2c3ccccc3C(=O)c3ccccc32)cc1,11.2%
18,Fc1ccc(Nc2nc(Nc3ccc(-c4nc5ccccc5[nH]4)cc3)c3cn[nH]c3n2)cc1,91.4%
19,Nc1ncnc2c1c(C(F)(F)F)cn2[C@@H]1O[C@H](CO)[C@@H](O)[C@H]1O,-26.1% (active)
20,O=S(=O)(NCCNc1nccc(-c2c(-c3cccc(F)c3)nc3sccn23)n1)c1ccc(Cl)cc1,95.9%
